Screens (PubChem)
Shown are actives, neighbours in structure and some others; about 3.6% of the full set was active somewhere.
NadD block – blocks S. aureus nicotinate mononucleotide adenylyltransferase; purified NadD enzyme, colorimetric absorbance read-out; inhibition, % at 20 µM; 360,000 compounds, 0.78% hits; AID 602399; in the data active = inhibition above about 26%
CRFR2-BP antag – antagonists of CRF-binding protein/CRF-R2 receptor complex | 350,000 compounds, 0.59% hits | HEK293 CRF-R2/CRF-BP, CRF-induced calcium fluorescence | inhibition, % at 11.8 µM;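 active = inhibition of the ligand-induced calcium signal above about 50% at the single tested concentration, limit read from the data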
Myeloid diff 2 – promotes myeloid progenitor differentiation; ER-HoxA9 myeloid progenitors, lysozyme-GFP differentiation, flow cytometry; calls only at 10 µM; 360,000 compounds, 1% hits;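 active = normalized GFP-positive differentiation at or above the plate's own cutoff, the solvent-only control mean plus 3 SD; inconclusive = no clear call, values can overlap the other calls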;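 also: cells exposed to compound for four days before flow analysis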
CendR NRP1 mod – NRP-1/CendR interaction modulation; O14786; FAM-RPARPAR peptide binding to NRP-1, fluorescence polarization; inhibition, % at 25 µM; 360,000 compounds, 0.85% hits; AID 602438;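 active = inhibition or corrected inhibition above about 18%, plus a signal ratio from 0.5 to 1.5, limit read from the data, passing the limit was not always enough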
FAS TE block – FAS thioesterase (human) inhibition; inhibition, % at 15 µM; AID 602261; P49327; recombinant FAS-TE, OMFH fluorogenic substrate, fluorescence endpoint; 360,000 compounds, 0.67% hits;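 active = compounds whose normalised, plate-corrected inhibition of enzyme fluorescence in the single-dose primary screen is 50% or more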
Of the large screens only hits and unclear results are named; the others gave an inactive call.

Cc1ccc(N2C(=O)CC(C)CC2=O)cc1	none
CCOc1ccc(Oc2ccc(Cl)cc2NC(=O)C2=COCCO2)cc1	none
CCc1c(O)cc2n(c1=O)-c1ccc(Cl)cc1C2(C)C	none
O=C(C[C@H]1C/C=C\C[C@@H](Cc2ccc(F)cc2)C(=O)O[C@H](c2ccccc2)CNC1=O)NCCO	CRFR2-BP antag 84, CendR NRP1 mod 18
CCOC1=C2CN(S(=O)(=O)c3ccc(C)cc3)[C@H](c3ccccc3)C[C@@H]2N(S(=O)(=O)c2ccc(C)cc2)[C@H](c2ccccc2)C1	none (no result: CRFR2-BP antag)
CN(C)C(CNC(=O)c1ccc(-c2ccccc2)cc1)c1ccccc1 (stereo not drawn)	Myeloid diff 2 active
CN1C(=O)NC(c2ccccc2[N+](=O)[O-])C2=C1CCCC2=O (stereo not drawn)	Myeloid diff 2 active
O=C(OCc1cccc(Cl)c1)c1cc(S(=O)(=O)N2CCCCC2)ccc1N1CCOCC1	Myeloid diff 2 active
CC(=O)N=c1sccn1CC(O)c1ccc(Br)cc1 (stereo not drawn)	none
CCn1ncc(Br)c1C(=O)N(C)C12CC3CC(CC(C3)C1)C2	CendR NRP1 mod 27
O=C(CNC(=O)c1ccc(-c2ccccc2)cc1)Nc1cccc(CO)c1	none
COc1cccc(-c2cccc(-c3nc(C(=O)Nc4ccc(-c5ccccc5)cc4)cc4c3[C@H](CCO)N(S(=O)C(C)(C)C)C4)c2)c1 (stereo partly drawn)	NadD block 35 (no result: CRFR2-BP antag)
COc1cccc(/C=N/NC(=O)c2oc3nc(-c4ccccc4)cc(-c4ccco4)c3c2N)c1	none
CCc1nc2ccc(C(=O)NCc3ccc4c(c3)OCO4)cn2c1N(C)CCC(C)C	none (no result: CRFR2-BP antag)
O=C(NNC(=S)NCC1CCCO1)c1cc(Br)ccc1Cl (stereo not drawn)	none
Cc1cc(=O)[nH]c(Nc2ccc(Cl)cc2)n1	CendR NRP1 mod 22
Cc1cccc(NC(=O)NN2CCN(C)CC2)c1C	none
Cn1/c(=N/NC(=O)c2ccccc2F)sc2ccccc21	none
CSc1ccccc1C(=O)N1CCC(CCC(=O)NCc2ccc(F)cc2)CC1	CendR NRP1 mod 30.6
Cc1ccc2c(c1)c(C)cc[n+]2Cc1ccccc1	Myeloid diff 2 active
COc1nc(-c2ccccc2)c2cc(C)ccc2n1	none
Cc1ccc(N=Cc2cc(Cc3ccccc3Cl)cc([N+](=O)[O-])c2O)c(O)c1	NadD block 42.3
CC(=O)c1c(C)[nH]c(C(=O)OCC(=O)NCc2cccs2)c1C	CendR NRP1 mod 21
Cc1ccc(S(=O)(=O)N2CCC(C(N)=O)CC2)cc1[N+](=O)[O-]	CendR NRP1 mod 27
O=C(Nc1ccc(Cl)c(C(F)(F)F)c1)[C@@H]1CC=C[C@@H]2CCN(C3CC3)C(=O)[C@@H]21	CendR NRP1 mod 24
COc1ccc(C(=O)N/N=C\c2coc3ccc(Cl)cc3c2=O)cc1	none
CCCCN(C)S(=O)(=O)c1ccc(C(=O)Nc2nnc(C3=COCCO3)o2)cc1	CendR NRP1 mod 30
Cc1ccc(OC(C)C(=O)Nc2ccc(Cl)cn2)c([N+](=O)[O-])n1 (stereo not drawn)	none
COc1cc(NC(=S)NCCC(c2ccccc2)c2ccccc2)c(OC)cc1Cl	CRFR2-BP antag 64.7
CC(C)(C)OC(=O)N1CCN(C(=O)c2[nH]cnc2C(=O)Nc2cccc(Cl)c2)CC1	none
CCC(=O)Nc1cccc(SC)c1	none
CC(=O)c1c(N2CCN(C)CC2)[nH]c(-c2ccccc2)nc1=S	Myeloid diff 2 active
O=C(Sc1n[nH]c(=O)[nH]c1=O)c1ccccc1	none
COc1ccc(-c2oc3ccc(N4CCOCC4)cc3c2C#CCO)cc1	none
CO/N=C(/C(=O)N[C@@H]1C(=O)N2C(C(=O)O)=CCS[C@H]12)c1cnc(N)s1	NadD block 39 (no result: CRFR2-BP antag)
Clc1ccccc1CSc1cnnc2ccccc12	none
COc1ccccc1NC(=S)NNC(=O)c1ccccc1Br	CendR NRP1 mod 21
O=C(CCCC(=O)OCC(=O)c1cccs1)Nc1ccc(F)cc1	none
c1cc2c(cc1Cn1cnnn1)OCO2	CendR NRP1 mod 22
Cc1nccn1CC(=O)c1ccccc1	none
C[C@H]1CN([C@@H](C)CO)C(=O)CCCn2nncc2CO[C@H]1CN(C)C(=O)Nc1ccnc(N2CCOCC2)c1	none
S=c1nn[nH]c2ccccc12	none
COC(=O)C1=C(C)N(Cc2ccccc2)C(=NCCc2cccnc2)N[C@H]1c1ccc(Br)cc1	Myeloid diff 2 active
OC(c1cccc(Cl)c1)c1nc(-c2ccoc2)cs1 (stereo not drawn)	none (no result: CRFR2-BP antag)
O=C1C2C3c4ccccc4C(c4ccccc43)[C@@H]2C(=O)N1c1nc(-c2ccccc2)cs1 (stereo partly drawn)	FAS TE block 52
Cc1cc(O)ccc1N1C(=O)c2cccc3cc([N+](=O)[O-])cc(c23)C1=O	none
COc1ccc(/C=C/C(=O)OCC(=O)c2c(C)[nH]c3ccccc23)cc1OC	none
COc1ccc(Cl)cc1NC(=S)NCCC(c1ccccc1)c1ccccc1	none
Cc1ccccc1CC1SC(N)=NC1=O (stereo not drawn)	none
Cc1ccc2ccc[n+](Cc3ccccc3)c2c1	none
CCOc1ccc(NC(=S)N2CCC(C(O)(c3ccccc3)c3ccccc3)CC2)cc1	CRFR2-BP antag 55.6
Cc1cc2oc(=O)cc(CSc3nnc(C)n3N)c2cc1C(C)C	Myeloid diff 2 active
CCOC(=O)N1CCN(C(=O)Nc2ccc3nc(C)c(C)nc3c2)CC1	CendR NRP1 mod 44.4
O=C(NCCOc1ccccc1F)c1ccccc1SCc1ccc(F)cc1	CRFR2-BP antag 63.5
Cc1ccc(Cn2c(C(C)Nc3nc(C)cs3)nc3cc(Cl)c(Cl)cc32)cc1 (stereo not drawn)	none (no result: NadD block, Myeloid diff 2, CendR NRP1 mod, FAS TE block)
CCN(CC)C(=O)CSc1nnc([C@H](CCSC)NC(=O)OC(C)(C)C)o1	none
CCC(C)c1ccc(S(=O)(=O)Nc2cccnc2)cc1 (stereo not drawn)	none
CCOC(=O)c1c(C)[nH]c(C(=O)COC(=O)/C=C/c2ccc3c(c2)OCO3)c1C	none
Cn1c(=O)c(Nc2ccc(O)cc2)c2c3c(cccc31)C(=O)c1ccccc1-2	Myeloid diff 2 inconclusive, CendR NRP1 mod 80.9
Cc1c(C(=O)N2CC(C(=O)N3CCCCC3)Oc3ccccc32)oc2ccccc12 (stereo not drawn)	CRFR2-BP antag 75.2
CC(C)(C)c1cc2nc(NCCOc3ccccc3)ccn2n1	none (no result: CRFR2-BP antag)
Cc1ccc(Cl)cc1NC(=O)COC(=O)CN1C(=O)C2CCCCC2C1=O (stereo not drawn)	CendR NRP1 mod 26
